Our source for the inhibition values is PubChem BioAssay AID529 (NMMLSC, 2006).

Hit rate of the full screen: of about 24,000 compounds, about 50 (0.2%) were called active. Inconclusive results (about 9%) are left out. Only a selection was taken, and actives are over-represented in it overall. Unmarked numbers belong to inactive results.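 How the source made its calls: active means inhibition above 50%; inconclusive means compound itself fluorescent, judged against control cell fluorescence; inactive means the rest.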

Integrin alpha-4 (Homo sapiens), sequence (P13612 whole entry, looked up): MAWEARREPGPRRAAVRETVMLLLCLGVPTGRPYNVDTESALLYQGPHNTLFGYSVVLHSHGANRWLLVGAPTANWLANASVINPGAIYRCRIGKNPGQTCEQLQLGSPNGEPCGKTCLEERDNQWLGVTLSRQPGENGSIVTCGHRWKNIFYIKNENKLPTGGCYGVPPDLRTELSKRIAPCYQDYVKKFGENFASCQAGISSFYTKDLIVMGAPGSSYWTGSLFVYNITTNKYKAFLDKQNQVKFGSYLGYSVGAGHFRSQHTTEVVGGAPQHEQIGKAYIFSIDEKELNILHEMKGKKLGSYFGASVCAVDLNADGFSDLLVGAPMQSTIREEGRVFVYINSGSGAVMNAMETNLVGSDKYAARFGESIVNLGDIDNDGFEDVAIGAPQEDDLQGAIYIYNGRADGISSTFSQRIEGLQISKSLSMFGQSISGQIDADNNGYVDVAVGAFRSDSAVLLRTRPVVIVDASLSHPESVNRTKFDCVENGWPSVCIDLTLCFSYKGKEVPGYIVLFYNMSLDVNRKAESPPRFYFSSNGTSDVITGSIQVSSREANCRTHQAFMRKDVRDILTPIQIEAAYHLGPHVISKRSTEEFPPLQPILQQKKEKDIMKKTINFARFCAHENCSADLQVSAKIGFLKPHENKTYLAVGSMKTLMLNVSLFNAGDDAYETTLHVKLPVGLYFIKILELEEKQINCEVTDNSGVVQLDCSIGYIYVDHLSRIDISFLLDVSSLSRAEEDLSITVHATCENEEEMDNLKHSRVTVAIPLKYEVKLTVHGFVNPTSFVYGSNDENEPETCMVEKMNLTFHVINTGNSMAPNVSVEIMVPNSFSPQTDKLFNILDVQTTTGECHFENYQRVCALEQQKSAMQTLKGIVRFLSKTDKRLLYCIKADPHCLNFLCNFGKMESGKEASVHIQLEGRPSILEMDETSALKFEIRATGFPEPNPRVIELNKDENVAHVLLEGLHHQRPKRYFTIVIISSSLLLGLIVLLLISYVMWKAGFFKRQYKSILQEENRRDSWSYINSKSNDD

The experiment concerns the target Integrin alpha-4 (Homo sapiens) (UniProt P13612). The experiment is described as follows: inhibitors of LDV-FITC binding to Mn2+-activated VLA-4, primary screen, Jurkat cells (AID 529).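 Further: 0% = Mn2+ stimulated cells lacking compound and 100% = ligand binding without Mn2+.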 As to conditions: LDV-FITC binding with Mn2+, flow cytometry, stronger effect = higher value, 100% = Mn2+-driven binding gain fully reversed, screened at 10 µM (by protocol). (Flow cytometry measures light scatter and fluorescence of single cells or particles in a stream.)
For orientation: inhibition means the relative decrease from the control value, in per cent. Consider `O=C(Cn1nc(Cc2cccnc2)c2ccccc2c1=O)NCC1CCCO1` (stereo not drawn), for which the inhibition is -1%. Under `Cc1cc(C)c2c(n1)nn1c(N3CCOCC3)cc(C)nc21` stands -14%. Under `COc1ccc(C2CC(c3ccc(C)cc3)Nc3ncnn32)cc1` (stereo not drawn) stands -3.7%. With `Cn1c(=O)[nH]c(=O)c2c1nc(NCCCn1ccnc1)n2Cc1cccc(Br)c1` the figure was -22.5%. Take `O=C1c2ccncc2C(=O)N1C1CCCCC1`: the inhibition is 3%. Under `COc1ccc(S(=O)(=O)NC2(C(F)(F)F)N=C3SCCN3C2=O)cc1` (stereo not drawn) stands -5%. Under `O=C(CSC1=Nc2ccccc2C2=NC(c3ccccc3)C(=O)N12)NCC1CCCO1` (stereo not drawn) stands 3%; under `Cc1cccc(NC(=O)CSc2nnc(NC(=O)CN3CCOCC3)s2)c1`, -21%.

In the case of `Cc1ccc(-n2nc3c(c2NC(=O)c2ccc4c(c2)OCO4)CSC3)c(C)c1`, the inhibition was 13%. Regarding `COc1ccccc1C(=O)NCCn1cc(SCC(=O)NCc2ccco2)c2ccccc21`, the inhibition was -4%. As for `Cc1ccc(NC(=O)CN(C)S(=O)(=O)c2cnc[nH]2)cc1C`, the inhibition is 1%. As to `CCOc1ccc(C2C(C(=O)O)c3ccccc3C(=O)N2CCN2CCOCC2)cc1` (stereo not drawn), the inhibition is -12.1%. With `CCOC(=O)c1nnn(CC(=O)Nc2cccc(F)c2)c1C(=O)OCC` the figure was 13.7%.

Turning to `CC(C)(C)c1ccc(C(=O)NCCC(=O)NCc2ccco2)cc1`, the inhibition is -4%. On to `O=S(=O)(Nc1ccccn1)c1ccc(Oc2ccccc2)cc1`, for which the inhibition was -1.3%. With `CCn1c(SCC(=O)Nc2ccccc2F)nc2c(c1=O)SC(C)C2` (stereo not drawn) the figure was 3.3%; with `COc1ccccc1CNC(=O)CCCn1c(=O)c2ccccc2n(CC(=O)NC2CCCC2)c1=O`, -2%. With `CC(=O)NC(C)c1nc2ccccc2n1Cc1ccccc1F` (stereo not drawn) the figure was 1%; with `Cc1nc(CNS(=O)(=O)c2cccnc2)cs1`, -1%. With `Cc1ccc(NC(=O)CSc2nnc(-c3cnccn3)n2Cc2ccco2)cc1C` the figure was -19.5%; with `CCn1c(CSc2ncccn2)nnc1SCC(=O)N1c2ccccc2CC1C` (stereo not drawn), 5.5%.

For `O=C(CN1C(=O)CCS(=O)(=O)c2ccccc21)NCc1ccc(F)cc1`, the inhibition was -3%.

Take `CN(C(=O)C1CCOC1)c1nnc(-c2cccnc2)s1` (stereo not drawn): the inhibition was -8%.

In the case of `COc1ccc(NC(=O)c2c(SC)nsc2SC)cc1`, the inhibition is -23%.

In the case of `COc1ccc(C2OC(=O)CC2C(=O)NC(C)C)cc1` (stereo not drawn), the inhibition was 6%. Under `O=C1OC(NC(=O)c2ccccc2)C(N2CCOCC2)=C1Cl` (stereo not drawn) stands 6%; under `CCOc1ccc(CCNC(=O)C2CCN(c3ccc(N4CCOCC4)nn3)CC2)cc1OCC`, -6%; under `COc1cccc(OCC(=O)Nc2ccccc2C(N)=O)c1`, -12%. Under `Cc1ccc(-c2nc(CS(=O)CC(=O)NC3CCCC3)c(C)o2)cc1` (stereo not drawn) stands -15%; under `Cc1ccc(C(=O)N(CN2CCCC2=O)c2ccc(F)cc2)cc1`, -10%; under `O=C(NCc1ccc2c(c1)OCO2)c1cc2c(s1)CS(=O)(=O)C2`, -4%. Under `Cc1ccc(C2CC(=O)NC(SCC(=O)OCc3ccccc3)=C2C#N)o1` (stereo not drawn) stands -24%; under `COc1ccccc1CNC(=O)Cn1cc2c(n1)CCCC2`, -2%. For `O=C(CCn1c(=O)oc2ccccc21)Nc1ccon1`, the inhibition is -16%. Regarding `O=C(c1ccccc1)c1cccn1CC(=O)N1CCN(c2ccc(F)cc2)CC1`, the inhibition was 49%.

On to `O=C(O)C1CCN(S(=O)(=O)N2CCOCC2)CC1`, for which the inhibition is 0%. With `CCOc1ccc(Cn2nnc(C(=O)NCc3ccccc3)c2N)cc1` the figure was -1%. Regarding `COc1cc2[nH]c(=O)n(CCC(=O)NC3CCN(Cc4ccccc4)CC3)c(=O)c2cc1OC`, the inhibition was 11%.

With `Cc1ccc2c(c1)N(CCCC(=O)NCc1cccnc1)C(=O)CO2`, the inhibition is -5%. As to `CCOc1ccc(C(=O)N(Cc2ccc(N(C)C)cc2)C2CCS(=O)(=O)C2)cc1` (stereo not drawn), the inhibition was -24.5%.

In the case of `CCOc1cc(S(=O)(=O)NCc2ccc3c(c2)OCO3)ccc1F`, the inhibition was -18.5%. Turning to `CCc1nnc(NC(=O)CSc2nnc(Cc3ccccc3)n2-c2ccc(OC)cc2)s1`, the inhibition is -26.5%.

As to `O=C(Cn1c(=O)n(Cc2ccco2)c(=O)c2ccccc21)NCC1CCCO1` (stereo not drawn), the inhibition was -8.5%.

With `CCn1cc(C(=O)NCC2CCCO2)c(=O)c2cc(S(=O)(=O)N3CCCCC3)ccc21` (stereo not drawn), the inhibition was 20%.

With `CCOC(=O)N1CCC(NC(=O)c2cnn3ccccc23)CC1`, the inhibition was 2.5%. With `COc1ccc(N2C(=O)C3CCCN3C2c2cccs2)cc1` (stereo not drawn) the figure was 8%.

For `CCOc1c(OC)cc(C2C(C#N)=C(N)Oc3n[nH]c(-c4ccncc4)c32)cc1OC` (stereo not drawn), the inhibition was -15%. With `O=c1ccn(Cc2ccccc2Cl)cc1` the figure was -16%.

`COc1ccc(NC(=O)CN2CCN(S(=O)(=O)c3ccc(F)cc3)CC2)cc1Cl`: the inhibition is 9%. Under `COc1ccccc1-n1cnc2cc(C(=O)NCC3CCCO3)ccc21` (stereo not drawn) stands -11%; under `COc1ccc(Cl)cc1S(=O)(=O)N1CCN(CC(=O)C(C)(C)C)CC1`, 14%; under `O=S1(=O)CCN2C(=N1)SC1=C2CCN(Cc2ccccc2)C1`, 4%. With `CCOC(=O)C1CCN(C(=O)CSc2cc(=O)n(C)c3ccccc23)CC1` the figure was -2%.

As to `CCOC(=O)c1[nH]c2c(c1C)C(=O)CC(c1ccc(N(C)C)cc1)C2` (stereo not drawn), the inhibition is -3%.

As to `COC(=O)Cn1c(=NC(=O)CSCC(=O)Nc2cc(C)on2)sc2ccccc21`, the inhibition is -10.5%.

As to `CCCOC(=O)c1[nH]c2c(c1C)C(=O)CC(c1cc(OC)c(OC)c(OC)c1)C2` (stereo not drawn), the inhibition is -2%.

In the case of `CC(NC(=O)CN1CCN(Cc2ccc(Cl)cc2)C1=O)c1ccc2c(c1)OCCO2` (stereo not drawn), the inhibition is 4%. Turning to `CC1CCCCC1NC(=O)CCS(=O)(=O)c1cccc2nonc12` (stereo not drawn), the inhibition is 12%. Under `Cc1nc2nc(SCC(=O)NCc3ccco3)nn2c(C)c1Cc1ccccc1` stands -12.3%. With `CCc1nnc(NC(=O)CCC(=O)O)s1` the figure was -11%; with `CCCn1cc(SCC(N)=O)c2ccccc21`, -4%.

In the case of `COc1ccc(C2C(C(=O)Nc3ccccc3OC)=C(C)Nc3nnnn32)c(OC)c1` (stereo not drawn), the inhibition is 3%. With `Cc1oc(C)c(C(=O)NCCCC(=O)O)c1C(=O)NCCCC(=O)O` the figure was 5%; with `O=C(O)c1cccc2c1C(=O)N(C1CCCCC1)C2`, -16%; with `CCOc1ccc(N(CC(=O)OC)S(=O)(=O)c2c(C)noc2C)cc1`, 13%.

As for `O=C(CN1CCN(CC(=O)Nc2ccc3c(c2)OCO3)CC1)Nc1ccc(F)cc1`, the inhibition is 14%.

As for `O=c1c2[nH]c3ccc(Cl)cc3c2ncn1Cc1ccccn1`, the inhibition is -1%. Under `Cc1cccn2c(=O)c3cc(C(=O)N4COCC4(C)C)n(C)c3nc12` stands -28%. Under `CCN(CCCNC(=O)C1CCN(S(=O)(=O)c2cnc[nH]2)CC1)c1ccccc1` stands 0%. `CCn1ncc(C2=NOC(C(=O)N3CCN(c4ccccc4)CC3)C2)c1C` (stereo not drawn): the inhibition was 7%.

On to `COc1ccc(S(=O)(=O)NC(CC(=O)NCc2ccccc2OC)c2ccco2)cc1` (stereo not drawn), for which the inhibition was 3%. On to `Cc1cc(N2C(=O)c3ccc(C(=O)NCc4ccccc4)cc3C2=O)no1`, for which the inhibition is 3%. Under `COc1cccc(N2C(=O)C3CCCN3C2c2ccc(F)cc2)c1` (stereo not drawn) stands -5%. Under `O=C(C1CCN(S(=O)(=O)c2cccs2)CC1)N1CCCCCC1` stands -3%; under `N#CCCn1cnc2ccccc21`, -16.5%; under `COc1ccccc1Cn1c(=S)[nH]c2cc(C(=O)N3CCN(C)CC3)ccc2c1=O`, 15%. Under `Cc1nc(C)c2c(c1C(F)(F)F)-c1ccccc1C2(F)F` stands -6.5%; under `Cc1ccc(C)c(NC(=O)CSc2nnc(Cc3cccn3C)n2-c2ccc(F)cc2)c1`, 10%. Consider `CCOC(=O)c1cccc(NC(=O)CCc2c(C)nc3ncnn3c2C)c1`, for which the inhibition is 10%. As for `Cc1cc(=O)n2nc(N3CCCC3C(=O)NCCCN3CC(C)CC(C)C3)sc2n1` (stereo not drawn), the inhibition was -1%.

Regarding `CCN(CC(=O)Nc1ccc2c(c1)OCCO2)Cc1cc(=O)oc2cc(C)c(C)cc12`, the inhibition was -1.5%. Under `CCCOc1ccc(C2c3c(oc4cc(C)c(C)cc4c3=O)C(=O)N2CCCN2CCOCC2)cc1` (stereo not drawn) stands 1%; under `O=C(Nc1ccn(Cc2ccc(F)cc2)n1)c1ccncc1`, 4%; under `O=C(NCc1ccccn1)c1cnc2sccn2c1=O`, -2%. Under `CCCCOC(=O)Nc1nccs1` stands 15.3%. Under `Cc1onc(-c2ccccc2Cl)c1C(=O)NCCn1ccc2ccccc21` stands -7%; under `Cc1cc(=O)n2nc(N3CCCC(C(=O)N4CCN(C)CC4)C3)sc2n1` (stereo not drawn), -12.3%; under `CCOc1ccccc1NC(=O)c1cc(S(=O)(=O)N2CCC3(CC2)OCCO3)ccc1F`, 8%.

For `CCOC(=O)c1sc(=S)n(-c2cccc(OC)c2)c1N`, the inhibition was -4%. For the compound `O=C(NCc1cccs1)c1ccc2c(c1)ncn2C1CCCC1`, the inhibition is -10%.

With `COc1cc2c(cc1OC)C(c1ccc(C)o1)CC(=O)N2` (stereo not drawn), the inhibition is 3%. With `O=C(CSc1nc2ncccc2[nH]1)Nc1ccc2c(c1)OCCO2` the figure was -23%; with `CCOC(=O)C1(C(F)(F)F)N=C(N(C)C)OC(N(C)C)=N1`, 20%; with `CCOC(=O)C1CCN(C(=O)CC2C(=O)N(Cc3ccccc3)C(C)c3nc4ccccc4n32)CC1` (stereo not drawn), 8%. `CCCCC(CC)C(=O)Nc1ccc(Cl)cn1` (stereo not drawn): the inhibition is -17.5%. With `O=C(NC1(C(F)(F)F)N=C2SCCN2C1=O)c1ccco1` (stereo not drawn) the figure was -21%; with `O=C(NCc1ccco1)c1cccn2c(=O)c3cc(Br)ccc3nc12`, -34%; with `Cc1cccc(CSc2nnc(Cn3c(=O)sc4ccccc43)n2C)c1`, 2%.
